The text below walks through data of ChEMBL document CHEMBL3988442, “University of Dundee, Small-Polar-MMV Screening Library” (2021).

The assay deals with T1, Methionyl-tRNA synthetase, putative (Leishmania donovani (strain BPK282A1)) (UniProt E9BF75).
T1 sequence (whole entry): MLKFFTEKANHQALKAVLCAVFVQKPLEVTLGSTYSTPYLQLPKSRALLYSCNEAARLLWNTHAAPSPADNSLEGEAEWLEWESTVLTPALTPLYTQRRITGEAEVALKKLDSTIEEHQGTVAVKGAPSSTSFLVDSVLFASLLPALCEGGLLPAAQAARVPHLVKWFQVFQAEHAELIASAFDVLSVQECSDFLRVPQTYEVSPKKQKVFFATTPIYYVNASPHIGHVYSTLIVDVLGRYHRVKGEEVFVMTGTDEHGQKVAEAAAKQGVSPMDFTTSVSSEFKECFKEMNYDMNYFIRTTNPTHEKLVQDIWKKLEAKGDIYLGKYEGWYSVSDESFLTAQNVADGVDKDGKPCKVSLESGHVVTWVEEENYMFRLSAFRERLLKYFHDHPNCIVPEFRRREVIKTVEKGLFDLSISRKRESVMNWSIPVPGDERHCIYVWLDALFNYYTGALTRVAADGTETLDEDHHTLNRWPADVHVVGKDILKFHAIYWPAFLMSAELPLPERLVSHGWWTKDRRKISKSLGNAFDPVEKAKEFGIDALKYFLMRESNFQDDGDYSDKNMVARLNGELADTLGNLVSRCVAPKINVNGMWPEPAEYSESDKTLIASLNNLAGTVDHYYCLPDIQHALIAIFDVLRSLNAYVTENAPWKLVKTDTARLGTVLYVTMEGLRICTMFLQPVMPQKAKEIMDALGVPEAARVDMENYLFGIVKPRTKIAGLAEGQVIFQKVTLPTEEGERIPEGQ
The assay can be described thus: Leishmania donovani Methionine tRNA synthetase (LdMetRS):v7. Dose response assay. The assay is classed as functional. Also on record: conc 80 nM, time 150 minutes.

`Cn1ncc2c(NCCO)nc(N3CCCCC3)nc21` yielded a PXC50 (MAX_EFFECT 10.78998073) of less than 4.

`FC(F)(F)CCNCc1cc(Cl)cc(Cl)c1` displayed a PXC50 (MAX_EFFECT 11.28107075) of less than 2.7.

Take `Clc1cc(Cl)cc(CNC2COC2)c1`: the PXC50 (MAX_EFFECT 15.10516252) is less than 2.7.

`COc1ccccc1NC(=O)Nc1cccc(N)c1` returned a PXC50 (MAX_EFFECT 17.00934579) of less than 4.

The compound `Clc1cc(Cl)cc(NC2COC2)c1` had a PXC50 (MAX_EFFECT 18.9292543) of less than 2.7.

On to `CC(NCc1cc(Cl)cc(Cl)c1)C1CCS(=O)(=O)CC1` (configuration not stated), for which the PXC50 (MAX_EFFECT 19.31166348) is less than 2.7.

Take `Cn1ncc2c(NCCO)nc(NCCS(=O)(=O)N3CCOCC3)nc21`: the PXC50 (MAX_EFFECT 23.12138728) is less than 4.

Compound `Clc1cc(Cl)cc(CNCc2c[nH]cn2)c1` had a PXC50 (MAX_EFFECT 24.66539197) of less than 2.7.

For the compound `C[C@@H](CO)Nc1ccnc(Nc2cccc(F)c2)n1`, where the note is “MAX_EFFECT 30.05780347”, the PXC50 was less than 4.

As to `Oc1ccccc1-c1nc(Nc2ccccc2Cl)c2ccccc2n1`, the PXC50 (MAX_EFFECT 30.74074074) is less than 4.

Turning to `COc1ccncc1NC(=O)N1CCCc2ccccc21`, for the setting “MAX_EFFECT 36.98113208”, the PXC50 was less than 4.

As for `C[C@H](CO)Nc1ccnc(Nc2cccc(C(F)(F)F)c2)n1`, where the note is “MAX_EFFECT 43.93063584”, the PXC50 was less than 4.

Regarding `Clc1cc(Cl)cc(CNCc2ccccn2)c1`, the PXC50 (MAX_EFFECT 45.69789675) was less than 2.7.

`NS(=O)(=O)c1cccnc1Nc1ccc(F)c(F)c1` showed a PXC50 (MAX_EFFECT -0.759013283) of less than 4.

Consider `COc1cccc(NC(=O)Nc2ccccc2OC)c1`, for which the PXC50 (MAX_EFFECT 2.056074766) was less than 4.

As to `COc1ccccc1CNC(=O)Nc1ccccc1OC`, the PXC50 (MAX_EFFECT 9.158878505) was less than 4.

Under “MAX_EFFECT 19.53578337”, `COc1cccc(NC(=O)N2CCOc3ccccc32)c1` yielded a PXC50 of less than 4.

In turn, `OCCNc1ccnc(Nc2cccc(C(F)(F)F)c2)n1` registered a PXC50 (BOTTOM -3.630779809, HILLSLOPE 0.738811655, MAX_EFFECT 60.88631985, TOP 100.0) of 4.28.

Turning to `OCCCNc1ccnc(Cl)n1`, the PXC50 (MAX_EFFECT 7.32177264) is less than 4.

Compound `O=c1nc(NCCCNC2CCOc3c(Cl)cc(Cl)cc32)[nH]c2ccccc12` (configuration not stated) had a PXC50 (BOTTOM 1.104460677, HILLSLOPE 1.218727258, MAX_EFFECT 102.5925926, TOP 101.9327021) of 6.05.

For `COc1ccccc1NC(=O)NCC1CCCCC1`, the PXC50 (MAX_EFFECT 34.20560748) was less than 4.

Compound `COc1ccccc1NC(=O)Nc1c[n+]([O-])ccc1OC` registered a PXC50 (MAX_EFFECT 3.018867925) of less than 4.

On to `CN(CCO)c1ccnc(Cl)n1`, for which the PXC50 (MAX_EFFECT 1.682242991) is less than 4.

Regarding `Cn1ncc2c(NCCO)nc(N3CCOCC3)nc21`, the PXC50 (MAX_EFFECT 5.69259962) was less than 4.

As to `COc1cc(NC(=O)c2cccs2)c2ncccc2c1`, the PXC50 (MAX_EFFECT 11.11111111) was less than 4.

The compound `COc1ccccc1NC(=O)Nc1nn(C)c2cccc(OC)c12` returned a PXC50 (MAX_EFFECT 17.77777778) of less than 4.

Consider `Cc1cnn(C)c1CNc1cc(Cl)cc(Cl)c1`, for which the PXC50 (MAX_EFFECT 23.51816444) is less than 2.7.

Consider `Clc1cc(Cl)cc(NCc2c[nH]cn2)c1`, for which the PXC50 (BOTTOM -1.936831904, HILLSLOPE 1.590281355, MAX_EFFECT 96.5583174, TOP 100.0) was found to be 3.41.

For `NS(=O)(=O)c1cccn2c1nc1cccnc12`, where the note is “MAX_EFFECT 1.851851852”, the PXC50 was less than 4.

The compound `COc1cc(Nc2ncccc2S(N)(=O)=O)cc(C(F)(F)F)c1` yielded a PXC50 (MAX_EFFECT 0.199600798) of less than 4.

The compound `OCCCNc1ccnc(Nc2cccc(F)c2)n1` gave a PXC50 (MAX_EFFECT 28.51637765) of less than 4.

Consider `Cc1noc(CCNc2nc(NCCO)c3cnn(C)c3n2)n1`, for which, under “MAX_EFFECT 0.580270793”, the PXC50 is less than 4.

For `OCCNc1nccc(Cl)n1`, under “MAX_EFFECT 0.560747664”, the PXC50 was less than 4.

In turn, `NS(=O)(=O)c1cccnc1NC1CCCCC1` returned a PXC50 (MAX_EFFECT 6.986027944) of less than 4.

In the case of `COC(=O)c1ccc(OC)c(NC(=O)Nc2ccccc2OC)c1`, the PXC50 (MAX_EFFECT 5.794392523) is less than 4.

For `OCCNc1ccnc(Cl)n1`, the PXC50 (MAX_EFFECT 3.551401869) was less than 4.

As to `NS(=O)(=O)c1cccnc1Nc1cc(C(=O)O)cc(C(F)(F)F)c1`, for the setting “MAX_EFFECT 6.165703276”, the PXC50 was less than 4.

As to `Cc1cccc(Nc2ncccc2S(N)(=O)=O)c1`, the PXC50 (MAX_EFFECT 4.448742747) is less than 4.

As to `COc1cccc(NC(=O)N2CCCc3ccccc32)c1`, under “MAX_EFFECT 45.28301887”, the PXC50 is less than 4.

In the case of `CN1CCN(c2nc(NCCO)c3cnn(C)c3n2)CC1`, the PXC50 (MAX_EFFECT 6.165703276) was less than 4.

As for `CC(C)Nc1nc(NCCO)c2cnn(C)c2n1`, the PXC50 (MAX_EFFECT 5.313092979) was less than 4.

`Cn1ncc2c(NCCO)nc(NCCCO)nc21`: the PXC50 (MAX_EFFECT 7.543520309) is less than 4.

`COc1ccccc1NC(=O)Nc1cc(C(=O)O)ccc1OC` yielded a PXC50 (MAX_EFFECT 5.794392523) of less than 4.

Turning to `Clc1cc(Cl)cc(CNCc2ncc[nH]2)c1`, the PXC50 (MAX_EFFECT 20.45889101) was less than 2.7.

With `COc1ccc(Nc2ncccc2S(N)(=O)=O)cc1C(F)(F)F`, the PXC50 (MAX_EFFECT 5.780346821) was less than 4.

`COc1ccc(OC)c(NC(=O)N2CCOc3ccc(C)cc32)c1` yielded a PXC50 (MAX_EFFECT 7.777777778) of less than 4.

For the compound `NS(=O)(=O)c1cccnc1Nc1cccc(O)c1`, the PXC50 (MAX_EFFECT 3.333333333) was less than 4.

With `OCCCNc1ccnc(Nc2ccc(F)c(F)c2)n1`, the PXC50 (BOTTOM 8.063501062, HILLSLOPE 0.925044522, MAX_EFFECT 61.50943396, TOP 93.0681126) was 4.25.

In the case of `Clc1cc(Cl)cc(NCc2ccccn2)c1`, the PXC50 (BOTTOM 0.466583915, HILLSLOPE 0.636268233, MAX_EFFECT 51.05162524, TOP 100.0) was 2.71.

Turning to `Clc1cc(Cl)cc(CNCc2cccnc2)c1`, the PXC50 (MAX_EFFECT 23.51816444) was less than 2.7.

`Nc1nc(-c2ccccc2)cn1NC(=O)Nc1ccccc1F`: the PXC50 (MAX_EFFECT 18.14814815) was less than 4.

With `Cc1cc(CNCc2cc(Cl)cc(Cl)c2)no1`, the PXC50 (MAX_EFFECT 24.66539197) was less than 2.7.

`Cn1ncc2c(NC3CC3)nc(Nc3ccc(F)c(F)c3)nc21`: under “MAX_EFFECT 47.9245283”, the PXC50 was less than 4.

For the compound `Cc1nc(N2CC(N3CCCCC3C)C2)c2ccsc2n1` (configuration not stated), the PXC50 is less than 4 (MAX_EFFECT 5.319148936) and less than 4 (MAX_EFFECT 5.699481865).

`CS(=O)(=O)N1CCN(c2ccc3ccc(C(=O)NCCc4ccccc4)cn23)CC1`: the PXC50 worked out at 5.02 (BOTTOM 2.353808238, HILLSLOPE 2.745183605, MAX_EFFECT 51.67464115, TOP 50.17202443) and 4.82 (BOTTOM 6.057044372, HILLSLOPE 2.135645997, MAX_EFFECT 57.03839122, TOP 56.72145826).

Regarding `CN(CCO)c1nccc(Nc2ccc(F)c(F)c2)n1`, where the note is “MAX_EFFECT 7.663551402”, the PXC50 was less than 4.

Take `Cc1nc(N2CCC(N3CCSCC3)CC2)c2ccsc2n1`: the PXC50 runs as follows: (MAX_EFFECT 8.29015544) less than 4; (MAX_EFFECT 9.042553191) less than 4.

On to `COCCNc1nc(-n2nc(C)cc2C)nc2sc3c(c12)CCCC3`, for which the PXC50 was found to be 4.33 (BOTTOM 1.301145561, HILLSLOPE 1.464534306, MAX_EFFECT 52.38095238, TOP 100.0) and 4.48 (BOTTOM -0.0791, HILLSLOPE 1.372664479, MAX_EFFECT 81.02766798, TOP 100.0).
